This passage reports max response results from PubChem BioAssay (NCATS).

Several values for one entry are separate records, joined by “and”; a condition that tells them apart may be missing. Equal entries are not always repeated. Results filed as inconclusive are left out. A number with no mark means an inactive call. Unless noted, calls follow the shape of the dose curve; as a rule, active = well fitted curve in the direction sought with a large enough effect in the repeat runs; inconclusive = weak or mixed curves; inactive = no such curve, though single readings can be large; an effect the other way counts as inactive or inconclusive.
% is scaled to controls: 0 for no effect and ±100 for the full control effect.

One assay in a line: qHTS assay for small molecule agonists of the antioxidant response element (ARE) signaling pathway measured by Nrf2-dependant transcriptional activity - cell viability counter screen (AID 720653). The conditions noted are these: ARE-bla HepG2 viability, CellTiter-Glo ATP luminescence, 16 h; max response: hits give low values. The method, boiled down:
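ARE-bla HepG2 cells (2,000/well) rested 5 hrs at 37C/5% CO2, then exposed to compounds in DMSO for 16 hrs. Viability was read in the same wells as intracellular ATP by luminescence, 30 min at room temperature after reagent addition.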
In the case of `O=S(=O)(c1ccc(O)cc1)c1ccc(O)cc1`, the max response is -5.42%. With `COc1ccc(O)c(C(C)(C)C)c1`, the max response was 1.24%. In the case of `O=[N+]([O-])c1ccc(Oc2ccc(C(F)(F)F)cc2[N+](=O)[O-])cc1`, the max response was -18.9%. For the compound `Cc1ccccc1C(=O)Nc1cccc(OC(C)C)c1`, the max response was -14.9%. Consider `CN(C)P(=O)(N(C)C)N(C)C`, for which the max response was -5.07%.

Turning to `CCOc1ccc(C(C)(C)COCc2cccc(Oc3ccccc3)c2)cc1`, the max response is -4.24%. As to `O=c1[nH]c2ccccc2c(=O)o1`, the max response is -1.48%. The same measure, in the same setting: the value for `CN(C)c1nc(=O)n(C2CCCCC2)c(=O)n1C` was 8.36%; that for `C=CC1(C)OC(=O)N(c2cc(Cl)cc(Cl)c2)C1=O` (stereo unspecified) was -7.58%.

As to `COC(=O)c1ccccc1CS(=O)(=O)NC(=O)Nc1nc(OC)cc(OC)n1`, the max response is -5.06%. In the case of `CCC[CH2][Sn]([CH2]CCC)([O]C(C)=O)[O]C(C)=O`, the max response is -3.33%. As for `O=P(O)(O)CCCl`, the max response is -26.8% and 3.51%. Still for that read-out and setting: the value for `CCCCN(CC)C(=O)SCCC` was -4.49%. With `CCOP(=O)(NC(C)C)Oc1ccc(S(C)=O)c(C)c1` (stereo unspecified), the max response is 20.7%. Turning to `CCOP(=O)(O)C(N)=O`, the max response was -6.84%. Take `COC(=O)c1ccccc1S(=O)(=O)NC(=O)N(C)c1nc(C)nc(OC)n1`: the max response was -4.72%.

For the compound `Clc1ccc(C(Cl)(Cl)Cl)cc1`, the max response was -2.36%. Still for that read-out and setting: then `CCOC1Oc2ccc(OS(C)(=O)=O)cc2C1(C)C` (stereo unspecified), with -22.7%; and `COCc1cnc(C2=NC(C)(C(C)C)C(=O)N2)c(C(=O)O)c1` (stereo unspecified), with 4.02%. With `Clc1ccc([C@]2(Cn3cncn3)C[C@H](Br)CO2)c(Cl)c1`, the max response was -1.87% and -2%. As for `CCNc1nc(NC(C)(C)C)nc(SC)n1`, the max response was -11.3%. For the compound `CCCCC(CC)COC(=O)Cl` (stereo unspecified), the max response is -0.503%. On to `CCOP(=S)(OCC)SCC(=O)NC(C)C`, for which the max response is 2%. As for `CCOc1nc(NC)nc(NC(=O)NS(=O)(=O)c2ccccc2C(=O)OC)n1`, the max response was 13.3%. With `C/C(=N\NC(=O)Nc1cc(F)cc(F)c1)c1ncccc1C(=O)O`, the max response is -4.25% and -0.19%.

Turning to `C=CCC1=C(C)[C@@H](OC(=O)[C@@H]2[C@@H](C=C(C)C)C2(C)C)CC1=O`, the max response is -11.6%. Still for that read-out and setting: the value for `C=CC(=O)OCCCCCC(C)C` was 8.44%; that for `CCC(C)n1c(=O)[nH]c(C)c(Br)c1=O` (stereo unspecified) was 4.81%; that for `COP(=S)(OC)Oc1ccc([N+](=O)[O-])c(C)c1` was -3.17%. For the compound `CCN(CC)C(=O)C(C)Oc1cccc2ccccc12` (stereo unspecified), the max response is -4.78%. Same read-out and setting: the value for `CCCCC(CC)C(=O)Cl` (stereo unspecified) was -2.12%. With `CC(Oc1cc(Cl)c(Cl)cc1Cl)C(=O)O` (stereo unspecified), the max response was 15.3%.

Take `Cc1c(F)c(F)c(COC(=O)C2C(/C=C(\Cl)C(F)(F)F)C2(C)C)c(F)c1F` (stereo unspecified): the max response is -20.4%. As to `Nc1ccc([N+](=O)[O-])cc1Cl`, the max response was 3.06%.

A short description of another assay: qHTS assay for cell viability of HEK293 cells (AID 743288; active = well fitted curve in the direction sought with a large enough effect; an effect the other way counts as inactive or inconclusive; also: nearly all actives have a fitted effect of over 50% in size). The conditions noted are these: ATP luminescence (CellTiter-Glo), 18 h; max response: hits give low values. The method, boiled down:
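Luminescent ATP quantitation served as the viability read-out. Cells (parental HEK293, 2,000/well) received compounds after at least 5 h at 37 C and were exposed for 18 h before a 30 min room-temperature reagent step.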
A general note: Quantitative high-throughput screening tests each substance at several concentrations.
As to `O=S(=O)(c1ccc(O)cc1)c1ccc(O)cc1`, the max response is -8.18%. For the compound `COc1ccc(O)c(C(C)(C)C)c1`, the max response was -7.51%. Turning to `O=[N+]([O-])c1ccc(Oc2ccc(C(F)(F)F)cc2[N+](=O)[O-])cc1`, the max response was -11.9%. As for `Cc1ccccc1C(=O)Nc1cccc(OC(C)C)c1`, the max response was -16%.

Turning to `CN(C)P(=O)(N(C)C)N(C)C`, the max response was 0.472%. On the same count and under the same terms, the value for `CCOc1ccc(C(C)(C)COCc2cccc(Oc3ccccc3)c2)cc1` was -6.28%.

Regarding `O=c1[nH]c2ccccc2c(=O)o1`, the max response is -10.1%. On to `COc1ccc(C(O)(c2cncnc2)C2CC2)cc1` (stereo unspecified), for which the max response is -5.84%. On the same count and under the same terms, the value for `CN(C)c1nc(=O)n(C2CCCCC2)c(=O)n1C` was -6.56%. For `C=CC1(C)OC(=O)N(c2cc(Cl)cc(Cl)c2)C1=O` (stereo unspecified), the max response was -8.07%. For `O=P(O)(O)CCCl`, the max response was -9.79% and -10.1%. Consider `NS(=O)(=O)C(F)(F)C(F)(F)C(F)(F)C(F)(F)C(F)(F)C(F)(F)C(F)(F)C(F)(F)F`, for which the max response was -13.7%. Still for that read-out and setting: then `COP(=S)(OC)Oc1nc(Cl)c(Cl)cc1Cl`, with -14.5%; and `CCOP(=O)(O)C(N)=O`, with -8.79%; and `COC(=O)c1ccccc1S(=O)(=O)NC(=O)N(C)c1nc(C)nc(OC)n1`, with -7.64%. Consider `Clc1ccc(C(Cl)(Cl)Cl)cc1`, for which the max response is -0.236%. For the compound `CCOC1Oc2ccc(OS(C)(=O)=O)cc2C1(C)C` (stereo unspecified), the max response was -23.7%. On to `COCc1cnc(C2=NC(C)(C(C)C)C(=O)N2)c(C(=O)O)c1` (stereo unspecified), for which the max response was -3.54%. Same read-out and setting: then `Clc1ccc([C@]2(Cn3cncn3)C[C@H](Br)CO2)c(Cl)c1`, with -7.75% and -8.79%; and `CCNc1nc(NC(C)(C)C)nc(SC)n1`, with -12.7%; and `CC1CCCCC1NC(=O)Nc1ccccc1` (stereo unspecified), with -11.4%. `CCOc1nc(NC)nc(NC(=O)NS(=O)(=O)c2ccccc2C(=O)OC)n1`: the max response is 9.14%.

In the case of `C/C(=N\NC(=O)Nc1cc(F)cc(F)c1)c1ncccc1C(=O)O`, the max response was -5.69% and -3.6%. For the compound `C=CCC1=C(C)[C@@H](OC(=O)[C@@H]2[C@@H](C=C(C)C)C2(C)C)CC1=O`, the max response was -2.02%. Take `C=CC(=O)OCCCCCC(C)C`: the max response was 4.71%. The same measure, in the same setting: then `CCC(C)n1c(=O)[nH]c(C)c(Br)c1=O` (stereo unspecified), with -3.11%. Consider `COP(=S)(OC)Oc1ccc([N+](=O)[O-])c(C)c1`, for which the max response is -7.08%. On to `CCCCC(CC)C(=O)Cl` (stereo unspecified), for which the max response was -4.59%.

Take `CC(Oc1cc(Cl)c(Cl)cc1Cl)C(=O)O` (stereo unspecified): the max response was 0.242%. On the same count and under the same terms, the value for `Cc1c(F)c(F)c(COC(=O)C2C(/C=C(\Cl)C(F)(F)F)C2(C)C)c(F)c1F` (stereo unspecified) was -6.4%; that for `Nc1ccc([N+](=O)[O-])cc1Cl` was -1.89%. As for `CNC(=O)Oc1ccc(N(C)C)c(C)c1`, the max response was -1.07%.
